# Calls of active or inactive are those of the source. How the source made its calls: active means hit-call score of the fitted dose curve at least 0.9, where 1 is the maximum; inactive means score below 0.9.
# Columns and labels:
# [1] = ATG_NFI_CIS: Attagene CIS-FACTORIAL HepG2 Assay for human Nuclear Factor I (NFI) (AID 2282989); settings: HepG2 cis-regulatory reporter, NFI response element transcription; actives raise or lower the signal
# Method in brief: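 Endogenous TF activity in HepG2 cells transiently transfected with cis-element-driven multiplexed reporter units, read 24 h after dosing. Reporter mRNA quantified by RT-PCR, 6-FAM labelling, HpaI digestion and capillary electrophoresis; bidirectional fit versus DMSO.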
# [2] = target: Myc proto-oncogene protein (Homo sapiens) (UniProt P01106); experiment: ATG_Myc_CIS: Attagene CIS-FACTORIAL HepG2 Assay for human Myelocytomatosis (Myc) Proto-Oncogene Transcription Factor (AID 2282990); settings: HepG2, Attagene cis-reporter transcription factor activity; actives raise or lower the signal
# Method in brief: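 HepG2, transient MRTU transfection (cis promoters, endogenous TFs); 24 h dosing; TriZol RNA → oligo(dT) RT → PCR → 6-FAM primer extension → HpaI cut → CE. Bidirectional fit vs DMSO.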
# [3] = ATG_NRF2_ARE_CIS: Attagene CIS-FACTORIAL HepG2 Assay for human Nuclear Factor Erythroid 2 Related Factor 2 (NFR2) response to Antioxidant Response Elements (ARE) (AID 2282992); settings: HepG2 Attagene ARE/NRF2 reporter, transcription factor activity; actives raise or lower the signal;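 on AC50: reporter mRNA level measured by RT-PCR and capillary electrophoresis fluorescence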
# Method in brief: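 Multiplexed reporter mRNA profiling in HepG2 after a 24 h chemical exposure. Curves fitted in both directions relative to DMSO negative control.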
# [4] = ATG_Oct_MLP_CIS: Attagene CIS-FACTORIAL HepG2 Assay for human Octamer-Binding Transcription Factor (Oct) (AID 2282993); settings: HepG2 Attagene cis-factorial Oct reporter, mRNA; actives raise or lower the signal
# Method in brief: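 HepG2 cells transiently transfected with cis-element-driven reporter transcription units (endogenous TF activity); 24 h compound exposure. Reporter mRNA quantified by RT-PCR, 6-FAM labelling, HpaI digestion and capillary electrophoresis; bidirectional fit versus DMSO baseline.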
# [5] = target: Cellular tumor antigen p53 (Homo sapiens) (UniProt P04637); experiment: ATG_p53_CIS: Attagene CIS-FACTORIAL HepG2 Assay for human p53 Transcription Factor (AID 2282994); settings: HepG2 p53 cis-element reporter, Attagene mRNA; actives raise or lower the signal
# Method in brief: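 Multiplexed reporter mRNA assay in human HepG2 liver cells; cis-regulated units report endogenous factor activity. Values come from bidirectional curve fitting against DMSO negative control after 24 h treatment.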
# [6] = ATG_NF_kB_CIS: Attagene CIS-FACTORIAL HepG2 Assay for human Nuclear Factor Kappa B (NF-kB) (AID 2282991); settings: HepG2 Attagene cis-factorial NF-kB reporter mRNA; actives raise or lower the signal
# Method in brief: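 Multiplexed cis-reporter assay in transiently transfected HepG2. 24 h treatment; RNA isolated, RT-PCR, labelled fragments resolved by CE. DMSO baseline.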
# [7] = BSK_3C_TissueFactor: BioMAP Diversity Plus: 3C Assay for Tissue Factor Biomarker Activity (AID 2282997); settings: BioMAP 3C HUVEC, tissue factor biomarker readout; actives raise or lower the signal
# Method in brief: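 Human vascular primary cells (umbilical vein endothelium) received test chemical; Tissue Factor was determined by ELISA at 24 h, and both gain and loss of signal versus DMSO were fitted.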
# [8] = BSK_3C_uPAR: BioMAP Diversity Plus: 3C Assay for Urokinase-type plasminogen activator receptor (uPAR) Biomarker Activity (AID 2282998); settings: BioMAP 3C HUVEC, uPAR biomarker ELISA; actives raise or lower the signal
# Method in brief: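 Primary human umbilical vein endothelial cells, 3C system; surface uPAR measured by ELISA 24 h after dosing. Cytotoxicity via SRB total protein in parallel cultures; bidirectional fit against DMSO.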
# [9] = BSK_3C_VCAM1: BioMAP Diversity Plus: 3C Assay for Vascular cell adhesion molecule 1 (VCAM1) Biomarker Activity (AID 2282999); settings: BioMAP 3C HUVEC, VCAM1 ELISA, cytokine-stimulated; actives raise or lower the signal
# Method in brief: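 Endothelial cells from human umbilical vein are treated with test chemical. At 24 h, VCAM-1 is measured by ELISA, and responses in either direction are fitted relative to DMSO.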
# Myc proto-oncogene protein (Homo sapiens), sequence (P01106 whole entry, looked up): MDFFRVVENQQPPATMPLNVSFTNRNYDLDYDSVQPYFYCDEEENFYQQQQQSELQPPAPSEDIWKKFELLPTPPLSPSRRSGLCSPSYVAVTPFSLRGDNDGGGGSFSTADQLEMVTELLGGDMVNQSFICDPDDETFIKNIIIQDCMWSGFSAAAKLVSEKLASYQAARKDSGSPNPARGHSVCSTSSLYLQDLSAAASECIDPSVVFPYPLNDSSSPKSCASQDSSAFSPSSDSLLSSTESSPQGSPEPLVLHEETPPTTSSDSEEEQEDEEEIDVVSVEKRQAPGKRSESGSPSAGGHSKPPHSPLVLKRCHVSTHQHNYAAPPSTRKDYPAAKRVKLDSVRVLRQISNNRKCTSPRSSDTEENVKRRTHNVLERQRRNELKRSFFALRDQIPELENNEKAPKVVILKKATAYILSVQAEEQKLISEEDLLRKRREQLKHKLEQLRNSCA
# Cellular tumor antigen p53 (Homo sapiens), sequence (P04637 whole entry, looked up): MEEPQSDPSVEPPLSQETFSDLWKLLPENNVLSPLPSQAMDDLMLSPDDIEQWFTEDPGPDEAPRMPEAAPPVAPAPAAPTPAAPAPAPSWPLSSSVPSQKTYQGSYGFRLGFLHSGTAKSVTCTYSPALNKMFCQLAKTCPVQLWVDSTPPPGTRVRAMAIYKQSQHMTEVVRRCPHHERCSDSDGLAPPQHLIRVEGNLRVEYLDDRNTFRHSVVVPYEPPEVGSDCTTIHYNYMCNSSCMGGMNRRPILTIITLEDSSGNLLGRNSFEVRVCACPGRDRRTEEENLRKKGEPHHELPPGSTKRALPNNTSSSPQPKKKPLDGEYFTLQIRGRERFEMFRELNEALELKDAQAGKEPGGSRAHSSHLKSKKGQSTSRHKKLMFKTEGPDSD
smiles,measurement,setting,value
CCCCNS(=O)(=O)c1ccccc1,outcome,[1],inactive
same,outcome,[2],inactive
same,outcome,[3],inactive
same,outcome,[4],inactive
same,outcome,[5],inactive
CCC(C)C(=O)OC (stereo not given),outcome,[1],inactive
same,outcome,[2],inactive
same,outcome,[3],inactive
same,outcome,[4],inactive
same,outcome,[5],inactive
c1ccc2sc(SSN3CCOCC3)nc2c1,AC50,[1],75 µM (active)
same,AC50,[2],76.3 µM (active)
same,outcome,[6],inactive
same,AC50,[3],48.8 µM (active)
same,AC50,[4],100 µM (active)
same,AC50,[7],9.51 µM (active)
same,AC50,[8],4.34 µM (active)
same,AC50,[9],8.13 µM (active)
CC(=O)OC1CCCCC1,outcome,[2],inactive
same,outcome,[6],inactive
same,outcome,[3],inactive
same,outcome,[4],inactive
same,outcome,[5],inactive
CC(C)=NNC(N)=S,outcome,[1],inactive
same,outcome,[2],inactive
same,outcome,[3],inactive
same,outcome,[4],inactive
same,outcome,[5],inactive
CC(C)=CCCC(C)=CC#N,outcome,[1],inactive
same,outcome,[2],inactive
same,outcome,[3],inactive
same,outcome,[4],inactive
same,outcome,[5],inactive
CCc1cccc(C)c1N(C(=O)CS(=O)(=O)O)C(C)COC (stereo not given),outcome,[1],inactive
same,outcome,[2],inactive
same,outcome,[6],inactive
same,outcome,[3],inactive
same,outcome,[4],inactive
same,outcome,[7],inactive
same,outcome,[9],inactive
CCCCCCOc1ccc(N)cc1,outcome,[1],inactive
same,outcome,[2],inactive
same,outcome,[6],inactive
same,AC50,[3],100 µM (active)
same,outcome,[4],inactive
N#Cc1ccc(C2CCCc3cncn32)cc1 (stereo not given),outcome,[1],inactive
same,outcome,[2],inactive
same,outcome,[6],inactive
same,outcome,[3],inactive
same,outcome,[4],inactive
CO[Si](CCCS)(OC)OC,outcome,[1],inactive
same,outcome,[2],inactive
same,outcome,[6],inactive
same,outcome,[3],inactive
same,outcome,[4],inactive
same,outcome,[5],inactive
CO[Si](C)(C)OC,outcome,[1],inactive
same,AC50,[2],158 µM (active)
same,outcome,[3],inactive
same,outcome,[4],inactive
same,outcome,[5],inactive
CCCCCCCCCCCC(C)=O,outcome,[1],inactive
same,outcome,[2],inactive
same,AC50,[3],75.2 µM (active)
same,outcome,[4],inactive
same,AC50,[5],147 µM (active)
same,AC50,[7],25.4 µM (active)
same,AC50,[9],29.8 µM (active)
C=C1C[C@H]2[C@@H]3C=C(C)C4=CC(=O)CC[C@]4(C)[C@H]3CC[C@]2(C)[C@@]1(OC(C)=O)C(C)=O,outcome,[2],inactive
same,AC50,[6],63 µM (active)
same,AC50,[3],42.1 µM (active)
same,outcome,[4],inactive
N=C1C=CC(=C(c2ccc(N)cc2)c2ccc(N)cc2)C=C1,outcome,[1],inactive
same,outcome,[2],inactive
same,AC50,[6],41.1 µM (active)
same,AC50,[3],9.02 µM (active)
same,outcome,[4],inactive
same,AC50,[5],33.4 µM (active)
C=CC(=O)OCCCCCCCCCC,outcome,[1],inactive
same,outcome,[2],inactive
same,outcome,[6],inactive
same,outcome,[4],inactive
same,outcome,[5],inactive
CC=C(C)C=CC=C(C)C,outcome,[1],inactive
same,outcome,[2],inactive
same,AC50,[3],26.8 µM (active)
same,outcome,[4],inactive
same,outcome,[5],inactive
same,AC50,[7],20 µM (active)
same,outcome,[8],inactive
same,AC50,[9],18.6 µM (active)
CCCC=C(C=O)CC,outcome,[1],inactive
same,outcome,[2],inactive
same,outcome,[6],inactive
same,outcome,[4],inactive
CCCSSCCC,outcome,[1],inactive
same,outcome,[2],inactive
same,outcome,[3],inactive
same,outcome,[4],inactive
same,outcome,[5],inactive
CCCc1ccc(O)c(OC)c1,outcome,[1],inactive
same,outcome,[2],inactive
same,AC50,[3],28.8 µM (active)
same,outcome,[4],inactive
same,outcome,[5],inactive
c1ccc2cnccc2c1,outcome,[1],inactive
same,outcome,[2],inactive
same,outcome,[6],inactive
same,outcome,[3],inactive
same,outcome,[4],inactive
